Screening data: PubChem, The Scripps Research Institute Molecular Screening Center
DAX1 inh-1: NR0B1 (DAX1) inhibition; AID 504766; P51843; inhibition, % at 6.75 µM; actives 0.99% (n = 340,000); HEK293 Gal4-DAX1 luciferase reporter, luminescence;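 active = inhibition above the mean over all tested compounds plus 3 SD, cut at about 4.2% in these data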;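 also: 0% = DAX1-transfected cells with DMSO and 100% = empty-vector control cells with DMSO; inhibition shows as a rise in luminescence from relieved DAX1 repression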
Target sequence (P51843 207-470 limits assumed): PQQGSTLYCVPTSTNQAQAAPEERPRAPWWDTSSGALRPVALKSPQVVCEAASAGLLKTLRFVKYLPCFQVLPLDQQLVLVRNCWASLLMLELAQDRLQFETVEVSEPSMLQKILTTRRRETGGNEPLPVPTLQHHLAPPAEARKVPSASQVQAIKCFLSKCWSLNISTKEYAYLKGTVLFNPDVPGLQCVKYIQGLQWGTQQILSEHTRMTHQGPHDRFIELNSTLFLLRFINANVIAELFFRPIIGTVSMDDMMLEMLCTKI
DAX1 inh-2: blocks DAX1 repression of SF-1 activated StAR promoter | inhibition, % at 6.8 µM | HEK293T StAR-luciferase reporter, SF-1/DAX-1 repression relief | actives 1.1% (n = 370,000) | AID 652010;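 active = inhibition above the mean over all tested compounds plus 3 SD, cut at about 3.6% in these data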;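 also: 0% = DAX-1 cells with DMSO and 100% = cells lacking DAX-1 with DMSO; higher inhibition means more luminescence from relief of DAX-1 repression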
hcDAF12 agonist: activators of H. contortus DAF-12 nuclear receptor; HEK293 hcDAF-12 lit1-tk-luc reporter, luminescence; 0% DMSO, 100% Δ7-dafachronic acid; activation, % at 6.8 µM; actives 1.4% (n = 370,000); AID 652067;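 active = activation above the mean of all tested compounds plus 3 SD, cut at about 5.5% in these data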;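 also: 100% = response to 3 µM Δ7-dafachronic acid high control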
ssDAF12 agonist: S. stercoralis DAF-12 activation, primary screen. HEK293 ssDAF-12/GRIP1 lit1-tk-luc reporter, luminescence; % of 3 µM dafachronic acid response. activation, % at 6.8 µM. actives 1% (n = 370,000);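 active = activation above the mean over all tested compounds plus 3 SD, cut at about 0.9% in these data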;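 also: 0% = DMSO-only wells and 100% = 3 µM delta7-dafachronic acid wells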
hgDAF-12 ag: agonists of H. glycines DAF-12 nuclear receptor | activation, % at 6.8 µM | HEK293 GAL4-hgDAF12 UAS-luciferase reporter, agonist luminescence; normalized to butyrate control | actives 1.8% (n = 370,000) | AID 687014;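 active = activation above a cutoff set at the mean of all screened compounds plus 3 SD, cut at about 10% in these data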;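 also: 0% = DMSO wells and 100% = sodium butyrate wells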
Active calls of the source: *; x = no result shown. Hits are enriched below; roughly 4.1% of the tested compounds scored in any of these assays.

SMILES	DAX1 inh-1	DAX1 inh-2	hcDAF12 agonist	ssDAF12 agonist	hgDAF-12 ag
CCOC(=O)C1=C(N)n2c(s/c(=C/c3ccco3)c2=O)=C(C(=O)OC)C1c1ccco1 (configuration not stated)	2	-2	-1	-1	1
CCOC(=O)[C@@]12CCCC3=C1N(CCC3)C(=O)[C@H]2CC(=O)NCC1CCCCC1	x	-1	-2	-1	-1
O=C(c1cncnc1)N1CCC(n2nnc3ncccc32)CC1	x	-1	-2	-1	-1
COC(=O)C1(Cc2ccc(O)cc2)OC(=O)C(O)=C1c1ccc(O)cc1 (configuration not stated)	7.4*	1	0	-1	0
CN(C(=O)COC(=O)c1ccc2ccccc2n1)C1CCCCC1	1	1	1	2.1*	0
Cc1ccc(-c2cnco2)cc1	6.3*	0	2	-2	-2
Cc1ccc(NC(=S)N2CCCC(c3nc4ccccc4[nH]3)C2)cc1 (configuration not stated)	2	0	0	-1	1
CCOC(=O)c1cnn2c(C)cc(-c3ccc(F)cc3)nc12	1	3	2	0	12*
Cc1c(C(=O)Nc2nc3ccccc3[nH]2)cccc1[N+](=O)[O-]	2	2	5	1.5*	8
O=C(CSc1ccccc1)NCCc1ccccc1	5.6*	0	0	-1	6
c1ccc(CNc2nc(NCc3ccccc3)c3sccc3n2)cc1	x	-2	-2	-2	-7
O=C(Nc1nnc(-c2cccnc2)s1)c1cnc2ccccc2c1	x	3	0	-1	7
O=C(NNC(=O)c1ccc2c(c1)OCO2)NC1CCCCC1	1	-1	-1	-1	2
CC1CCCN(C(C(=O)Nc2ccc3c(c2)OCCO3)c2ccccc2)C1 (configuration not stated)	0	0	-1	-1	-2
O=C1c2cc([N+](=O)[O-])ccc2-c2cc(Br)c(N=C(NO)C(F)(F)F)cc21	1	-1	2	-1	-1
COC(=O)[C@]12C[C@H](CC(=O)NCCc3ccccc3OC)C(=O)N(CCc3ccc(OC)c(OC)c3)C1=C[C@H](COCc1ccccc1)O[C@@H]2C	x	-1	-2	-1	-2
c1ccc(-c2cc3ccccc3cn2)cc1	3	2	6.2*	1	10
Cc1c(C(=O)O)cc(C(C)(C)C)n1CCSCCO	6.8*	0	-1	-1	1
COc1ccc2nc(NNC(=O)C3COc4ccccc4O3)sc2c1 (configuration not stated)	0	0	6.2*	1.3*	6
CC(=O)Nc1ccc(S(=O)(=O)NCc2cccnc2)cc1	0	0	6.0*	-2	0
CCOC(=O)[C@]12CCCCC/C=C\1N(CCc1ccc(Cl)cc1)C(=O)[C@H]2CC(=O)N1CCOCC1	x	-1	-1	-2	-2
O=c1oc2ccccc2c(N2CCCC2)c1[N+](=O)[O-]	4.7*	0	-1	-1	-3
O=C(NC(=S)NCc1ccccc1)c1cccnc1	-1	0	4	1.0*	2
CC(C)COc1ccc(-c2nnc(-c3ccco3)o2)cc1	0	3.7*	4	1	10
Cc1cc2nn(-c3ccccc3)nc2cc1NC(=O)c1cccs1	1	0	1	-1	4
SMILES	DAX1 inh-1	DAX1 inh-2	hcDAF12 agonist	ssDAF12 agonist	hgDAF-12 ag
NS(=O)(=O)c1ccc(NCC2COc3ccccc3O2)c([N+](=O)[O-])c1 (configuration not stated)	0	0	4	0	11*
O=C(c1cc(C2CC2)on1)N(C1CCCCC1)C1CCOCC1	x	1	-1	-2	-2
CCCC(=O)OC12CCCN(C1)/C(=C/c1cccc(OC)c1)C2 (configuration not stated)	x	0	1	-1	-1
CCOC(=O)N1CCC(NC(=O)CCCN2C(=O)CSc3ncccc32)CC1	2	0	0	-1	3
CCOc1ccc(-n2c(SC/C=C/c3ccccc3)nnc2-c2ccco2)cc1	x	-1	-2	-2	4
CC(C)(C)n1nnnc1C1c2ccccc2C(=O)N1CCc1c[nH]c2ccccc12 (configuration not stated)	x	4.2*	4	0	1
O=C(N/N=C/c1ccccn1)c1ccccc1	-1	2	4	-1	8
COc1cc(NC(=O)c2cc3ccccc3o2)c(OC)cc1Br	0	1	1	0	6
CCOC(=O)N1CCN(C(=O)C2CC(c3ccccc3OC)=NO2)CC1 (configuration not stated)	-1	0	3	-1	2
CSCCC(C(=O)NC1CCCC1)n1c(C2CCCC2)nc2ccccc21 (configuration not stated)	x	1	4	0	2
Cc1noc(C)c1C(=O)NC(Cc1c[nH]c2ccccc12)C(=O)O (configuration not stated)	1	-1	3	1.2*	-1
COc1ccccc1CN(C)C(=O)C1CCCN(c2nc3ccccc3o2)C1 (configuration not stated)	x	0	-2	-2	-1
CC(=Nc1ccccc1)C1=C(O)C(Cc2ccc(O)cc2)NC1=O (configuration not stated)	1	0	-1	-1	-1
COc1ccc(C=Nn2c(-c3ccccc3F)n[nH]c2=S)cc1OCc1ccccc1	x	-3	-4	-2	-11
O=C(Nc1ccccc1)c1ccc(NCCc2ccccc2)c([N+](=O)[O-])c1	1	1	1	-1	0
Cc1ccc(/C=N/NC(=O)c2ccco2)cc1	x	2	3	-1	12*
c1ccc(Sc2ccncc2)cc1	5.7*	0	1	-1	0
O=C(CSCc1ccccc1Cl)Nc1ccc2c(c1)OCCO2	5.8*	3	3	-1	11*
COc1cc(C(=O)OC2CC3CCC2(C)C3(C)C)ccc1OC(C)=O (configuration not stated)	4.7*	-1	-1	0	6
O=C(O)c1ccc(-n2nnnc2Oc2ccccc2C(=O)N2CCOCC2)cc1	4.9*	-1	-1	-1	0
CCc1ccc(Nc2nnc(SCC(=O)NCCN3C(=O)CSC3=O)s2)cc1	-1	1	2	0	12*
O=C(Nc1ccc(F)cc1)Nc1c(-c2ccc(F)cc2)nc2ncccn12	x	0	1	1.8*	1
C/C(=N\NC(=O)c1ccc(F)cc1)c1ccc(NC(=O)Cc2ccccc2)cc1	1	4.1*	3	-1	7
Cc1c(OCC(=O)N[C@@H](Cc2ccccc2)C(=O)O)ccc2c1oc(=O)c1ccccc12	4.5*	0	0	-1	-2
O=C1CC(c2ccc3c(c2)OCO3)N=C2N(Cc3ccc4c(c3)OCO4)C/C(=C/c3ccccc3)N12 (configuration not stated)	x	x	-2	-2	-1
C[C@@H]1ON(C)[C@H]2C[C@H]3c4cc(Nc5ccccc5)ccc4CCN3C[C@@H]12	x	0	-2	-1	-1
CCOC(=O)c1c(C)[nH]c(C(=O)OCC(=O)Nc2sccc2C(N)=O)c1C	-5	-8	-5	-2	-11
